Measured values published in paper PMC13541613, “GHT-SELEX demonstrates unexpectedly high intrinsic sequence specificity and complex DNA binding of many human transcription factors”.

Key:
Assay in all cases: HT-SELEX; 20 mM HEPES pH 7, 140 mM KCl, 5 mM NaCl, 1 mM K2HPO4, 2 mM MgSO4, 100 uM EGTA, ZnSO4, 0.1% Tween20; room temperature, 1 h; high values mean tight binding
Details in all cases: protein: ivt; tags: eGFP (N-terminal); dsDNA, one strand shown
ZNF721 full-length = ZNF721 full-length (Homo sapiens, UniProt Q8TF20-2 1-923)
How it was run: (§1)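 The binding signal is a relative k-mer count in selected reads, and higher values mean tighter binding. To obtain these reads, bead-bound tagged transcription factor (full-length or DNA-binding-domain fragment, produced in HEK293 lysate or cell-free extract) was mixed with a randomized 40-base DNA library for 1 h at room temperature in low-stringency HEPES/KCl buffer with Tween20. Bound DNA was recovered by washing and heat elution, PCR-amplified through successive cycles and sequenced on Illumina (~3 million 60 bp reads per sample).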

ZNF721 DBD1 = ZNF721 DBD1 (Homo sapiens, UniProt Q8TF20-2 29-461)
How it was run: as §1

ZNF721 DBD2 = ZNF721 DBD2 (Homo sapiens, UniProt Q8TF20-2 395-923)
How it was run: as §1

Chain of ZNF721 DBD1 (Q8TF20 17-449): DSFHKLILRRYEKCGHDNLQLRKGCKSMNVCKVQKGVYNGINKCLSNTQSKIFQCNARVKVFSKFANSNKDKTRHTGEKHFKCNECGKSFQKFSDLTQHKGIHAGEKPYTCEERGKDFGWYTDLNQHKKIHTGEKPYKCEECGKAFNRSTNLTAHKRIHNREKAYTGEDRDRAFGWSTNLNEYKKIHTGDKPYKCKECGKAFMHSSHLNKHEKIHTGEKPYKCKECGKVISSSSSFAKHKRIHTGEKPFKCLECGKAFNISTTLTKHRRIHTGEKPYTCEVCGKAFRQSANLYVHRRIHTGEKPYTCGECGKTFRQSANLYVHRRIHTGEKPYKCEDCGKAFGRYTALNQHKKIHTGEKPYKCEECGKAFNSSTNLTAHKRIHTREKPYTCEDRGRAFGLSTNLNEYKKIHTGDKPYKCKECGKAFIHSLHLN
Chain of ZNF721 DBD2 (Q8TF20 383-911): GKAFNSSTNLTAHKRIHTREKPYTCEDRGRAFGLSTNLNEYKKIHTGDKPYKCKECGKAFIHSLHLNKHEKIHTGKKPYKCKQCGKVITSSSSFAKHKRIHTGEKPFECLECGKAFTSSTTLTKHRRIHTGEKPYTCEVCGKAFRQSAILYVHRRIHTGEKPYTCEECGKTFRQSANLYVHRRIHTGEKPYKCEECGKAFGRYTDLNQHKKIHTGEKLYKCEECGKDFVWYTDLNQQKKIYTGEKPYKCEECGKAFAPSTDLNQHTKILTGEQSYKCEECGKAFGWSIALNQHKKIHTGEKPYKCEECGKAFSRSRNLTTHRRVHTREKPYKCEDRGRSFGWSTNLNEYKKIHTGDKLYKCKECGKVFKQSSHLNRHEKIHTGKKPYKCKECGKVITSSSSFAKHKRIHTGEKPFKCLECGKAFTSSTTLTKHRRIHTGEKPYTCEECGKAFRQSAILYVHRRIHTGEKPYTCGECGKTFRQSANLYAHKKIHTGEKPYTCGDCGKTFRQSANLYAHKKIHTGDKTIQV
Chain of ZNF721 full-length (Q8TF20 other isoform, or with tags, fused parts or gaps): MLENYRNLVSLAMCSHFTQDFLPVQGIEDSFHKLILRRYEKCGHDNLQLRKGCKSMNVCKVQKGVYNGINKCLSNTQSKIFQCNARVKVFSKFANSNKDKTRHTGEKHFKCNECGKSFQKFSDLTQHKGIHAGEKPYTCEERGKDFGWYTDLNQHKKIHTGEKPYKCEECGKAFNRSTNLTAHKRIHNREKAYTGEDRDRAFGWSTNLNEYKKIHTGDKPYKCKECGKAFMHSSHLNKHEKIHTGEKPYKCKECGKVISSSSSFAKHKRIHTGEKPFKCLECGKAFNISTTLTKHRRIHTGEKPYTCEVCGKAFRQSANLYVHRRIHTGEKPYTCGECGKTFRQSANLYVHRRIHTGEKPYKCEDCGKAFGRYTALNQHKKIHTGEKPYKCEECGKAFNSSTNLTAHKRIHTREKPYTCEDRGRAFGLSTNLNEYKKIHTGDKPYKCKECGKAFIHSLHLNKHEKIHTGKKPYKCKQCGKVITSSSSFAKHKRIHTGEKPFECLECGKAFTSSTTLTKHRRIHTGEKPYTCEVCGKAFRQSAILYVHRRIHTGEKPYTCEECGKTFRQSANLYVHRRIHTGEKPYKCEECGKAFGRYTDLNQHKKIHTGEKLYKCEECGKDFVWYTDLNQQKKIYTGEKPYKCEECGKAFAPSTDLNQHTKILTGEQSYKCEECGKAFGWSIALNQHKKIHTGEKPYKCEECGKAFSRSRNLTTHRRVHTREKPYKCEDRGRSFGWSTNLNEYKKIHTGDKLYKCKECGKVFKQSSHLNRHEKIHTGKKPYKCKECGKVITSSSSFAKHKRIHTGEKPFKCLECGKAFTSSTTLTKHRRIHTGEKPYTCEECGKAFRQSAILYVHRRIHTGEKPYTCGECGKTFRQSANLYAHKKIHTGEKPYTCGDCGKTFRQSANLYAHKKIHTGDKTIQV

Sequence | binding signal (ZNF721 full-length) [relative 10-mer count] | binding signal (ZNF721 DBD1) [relative 10-mer count] | binding signal (ZNF721 DBD2) [relative 10-mer count]
CGCCCCACCC | 0.236 | 0.00844 | 0.00312
CCTCCGCCCC | 0.161 | 0.00789 | 0.003
AGGGGAGGGG | 0.13 | 0.00665 | 0.00479
AAAGCTATCC | 0.165 | 0.0786 | 0.00156
CCCACCCTCC | 0.252 | 0.0121 | 0.0115
AAAAGGCATA | 0.133 | 0.00161 | 0.116
CTTTTTTTTC | 0.171 | 0.0293 | 0.0669
CCCACCCATC | 0.112 | 0.00514 | 0.00587
AACAAGCAGC | 0.132 | 0.0039 | 0.0997
CGAAAAAAAG | 0.159 | 0.0289 | 0.0578
ACACTTCATA | 0.548 | 0.649 | 0.00144
CGCCCACCCA | 0.147 | 0.00449 | 0.00216
ACCCCCCAAC | 0.103 | 0.00321 | 0.00407
AAAAAAAACA | 0.37 | 0.00592 | 0.252
CCCCAGCCCC | 0.202 | 0.0083 | 0.0018
CCTCGCCCCC | 0.123 | 0.00592 | 0.00144
CCCCCTCCCA | 0.157 | 0.00784 | 0.00455
CCCCACCAAC | 0.136 | 0.00638 | 0.00791
CCCACCAACC | 0.171 | 0.00794 | 0.00563
AGTGTCTCCA | 0.147 | 0.0423 | 0.282

Sequence | binding signal (ZNF721 full-length) [relative 10-mer count] | binding signal (ZNF721 DBD1) [relative 10-mer count] | binding signal (ZNF721 DBD2) [relative 10-mer count]
CCGCCACCAC | 0.106 | 0.00417 | 0.0036
CCCGCCCCCG | 0.13 | 0.00482 | 0.00144
GCTTTTTTTA | 0.176 | 0.0317 | 0.0453
CCCCCTGCCC | 0.154 | 0.00628 | 0.00192
GCCTCCCCCC | 0.115 | 0.00518 | 0.00791
CCACGTCCCC | 0.11 | 0.00376 | 0.00252
CCATCCCCCC | 0.155 | 0.00592 | 0.0036
CGCCCCCCTC | 0.116 | 0.00422 | 0.00204
CCCCCCTACC | 0.127 | 0.00569 | 0.0036
CGCCCCTCCC | 0.158 | 0.00605 | 0.00336
AAAGCATACC | 0.143 | 0.0247 | 0.0344
AAAAAAGCGT | 0.276 | 0.0607 | 0.0512
CACCCACACC | 0.127 | 0.0061 | 0.00395
AAAAACAGTA | 0.176 | 0.00119 | 0.212
GTGGGGGGGA | 0.145 | 0.00587 | 0.00348
CCCGCCCCAC | 0.207 | 0.00784 | 0.00252
CACCCACCAC | 0.196 | 0.00949 | 0.00779
CCCCACCACA | 0.148 | 0.00505 | 0.00527
CCCCGCCCGC | 0.115 | 0.00417 | 0.0018
CCCCCACGCC | 0.181 | 0.00688 | 0.00419

Sequence | binding signal (ZNF721 full-length) [relative 10-mer count] | binding signal (ZNF721 DBD1) [relative 10-mer count] | binding signal (ZNF721 DBD2) [relative 10-mer count]
CGTCCCACCC | 0.127 | 0.00495 | 0.00204
AAAAAAGCAC | 0.158 | 0.0181 | 0.0367
GGGAGGGGGA | 0.161 | 0.00752 | 0.00395
AGAAAAAAGC | 0.36 | 0.107 | 0.0556
CACGCCACCC | 0.103 | 0.00344 | 0.00587
AAAAAAAGAG | 0.126 | 0.00949 | 0.0578
CTCCCCCCGC | 0.114 | 0.00468 | 0.00144
AGGGGCGGGG | 0.125 | 0.0044 | 0.00168
CCCCTCTCCC | 0.107 | 0.00454 | 0.00204
ACCCACCCTC | 0.132 | 0.00541 | 0.00647
CCCACACCCC | 0.278 | 0.00977 | 0.00407
CTCCTCCCCC | 0.119 | 0.00633 | 0.00216
ACCCCCCCGC | 0.112 | 0.00248 | 0.003
AAAAAAGAAG | 0.101 | 0.0198 | 0.0207
CCCCCCACCG | 0.17 | 0.00605 | 0.0036
GGGGAGGGGA | 0.125 | 0.00674 | 0.0036
CTAAAAAAAA | 0.107 | 0.0111 | 0.0533
CAGCATCCCC | 0.143 | 0.00165 | 0.154
CACCACACCC | 0.12 | 0.00486 | 0.00336
CACCACCCGC | 0.111 | 0.00454 | 0.00527
